High-throughput results as filed in PubChem.
PMP22 txn – modulates PMP22 transcription in S16 Schwann cells; S16 Pmp22-F2sN Schwann cells, FLuc/NLuc coincidence luminescence, 24 h; Potency, µM (doses to about 57.5 µM), for the others: top-dose activity change, negative = inhibition, actives largely listed as inhibitors; actives 2% (n = 43,000); active = clear falling dose curves in both reporters; inconclusive = both reporters move, but less clearly or upward; inactive = either reporter flat; the % is the NLuc reporter signal
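Schwann cells carrying the coincidence reporter were exposed to library compounds for 24 h at 37C, then lysed and read for FLuc and, after quenching, NLuc luminescence on a CCD imager.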
p53null 39C tox – kills p53 null cells at the nonpermissive temperature; H1299 p53-null (neo) cells, 39C, ATPlite viability, 24 h; Potency, µM (top dose mostly 46.1 µM), for the others: top-dose activity, negative = cell killing, usual class: cytotoxic; actives 0.97% (n = 55,000); AID 904;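 also: 0% = DMSO only and -100% = full killing by 100 µM tamoxifen; nearly all actives have a fitted effect of over 50% in size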
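Concentration-response (up to 46 uM) was run for 24 h at the nonpermissive 39C on H1299-p53A138V or H1299-neo cells. ATP content was measured with ATPlite luminescence. AC50 values were Hill-modeled after normalizing between DMSO and 100 uM tamoxifen killing.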
p53null 32C kill – selectivity test: cytotoxicity in p53 null cells, permissive temperature. H1299-neo p53 null cells, ATP luminescence, 24 h, 32C. Potency, µM (doses to about 46.1 µM), for the others: top-dose activity change, negative = cytotoxicity, usual class: cytotoxic. actives 0.62% (n = 55,000);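 also: 0% = DMSO only and -100% = full killing by 100 µM tamoxifen; nearly all actives have a fitted effect of over 55% in size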
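Cells lacking p53 (H1299-neo) are plated at 600 per well and allowed to settle overnight at 37C. Test compounds (up to 46 uM) are added and held 24 hours at 32C, then ATP is quantified by luminescence.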
S16 F2sN tox – cytotoxicity in S16 Pmp22-F2sN Schwann cells; S16 Pmp22-F2sN Schwann cells viability, CellTiter-Glo, 24 h; Potency, µM (titrated, usually from 57.5 µM), without a hit: top-dose activity change, negative = cytotoxicity, hits mostly cytotoxic; actives 0.48% (n = 43,000); AID 1508642; also: nearly all actives have a fitted effect of over 65% in size
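S16 Pmp22-F2sN Schwann cells (500-1,000/well) in phenol-red-free DMEM with 10% FBS received 23 nL compound by pin tool for 24 h at 37 °C. Viability was then read as CellTiter-Glo luminescence after 15 min at room temperature.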
OvCa metastasis – ovarian cancer metastasis inhibition, 3D TME model; AID 1963576; actives 0.1% (n = 46,000); Potency, µM (highest dose often 45.8 µM), inactives show at the top dose activity change, negative = inhibition, hits mostly inhibitors; SKOV3ip1-GFP adhesion/invasion on 3D omental model, fluorescence;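 also: plate controls were DMSO wells for no effect and tomatine positive control wells for full effect; nearly all actives have a fitted effect of over 65% in size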
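Adhesion/invasion was scored as fixed GFP-labeled SKOV3ip1 cell counts (488/509 nm), normalized to DMSO and tomatine controls. Cancer cells in serum-free medium, with four compound doses (0.36-46 umol/L), sat 2 hr at RT then 16 hr at 37 C on a 48 hr fibroblast/mesothelial/ECM culture.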
mTORC1 inh – inhibitors of mTORC1 signaling in Tsc2-/- p53-/- MEF cells; Tsc2-/- p53-/- MEF, phospho-rpS6 immunofluorescence/PI, 24 h; Potency, µM (highest dose often 38.3 µM), inactives show top-dose activity change, negative = inhibition, most hits filed as inhibitors; actives 0.78% (n = 44,000);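 also: plate controls were DMSO for no effect and rapamycin for full effect; nearly all actives have a fitted effect of over 50% in size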
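Compounds act on Tsc2-/-, p53-/- fibroblasts carrying an empty vector for 24 h before fixation and dual staining for phospho-S6 and DNA (propidium iodide). Values are percentages of cells above a rapamycin-defined pS6/PI threshold.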
* hit, by the source's call; [ ] = another dose, or the depositor's remark. Most compounds without a hit are left out; they make up all but 3.1% or so of the library. Unless noted, calls follow the shape of the dose curve; as a rule, active = well fitted curve in the direction sought with a large enough effect; inconclusive = small, poorly fitted or top-dose-only effect, or another doubt; inactive = no such curve, though single readings can be large; an effect the other way counts as inactive or inconclusive. Unless noted, % is scaled to controls: 0 for no effect and ±100 for the full control effect; potency is read from the fitted curve at half-maximal effect.

How did N[C@@]1(C(=O)O)CS(=O)(=O)[C@H]2[C@H](C(=O)O)[C@H]21 do in these assays?
OvCa metastasis: -15%

Results for O=C(CCCn1ccc2cc(S(=O)(=O)N3CCCC3)ccc21)NCc1ccc(Cl)cc1 ?
PMP22 txn: inconclusive; p53null 39C tox: inconclusive; p53null 32C kill: -7%; S16 F2sN tox: inconclusive; OvCa metastasis: -24%; mTORC1 inh: 7.4µM*

What do the screens show for `O=C(CSc1c2c(nc3cc(Cl)ccc13)CCCC2)NCc1ccccc1Cl`?
PMP22 txn: inconclusive; p53null 39C tox: inconclusive; p53null 32C kill: 12%; S16 F2sN tox: inconclusive; OvCa metastasis: inconclusive; mTORC1 inh: -26%

How did CCc1ccc(OCC(=O)Nc2ncn[nH]2)c(Br)c1 do in these assays?
PMP22 txn: -13%; p53null 39C tox: 1.3µM*; p53null 32C kill: 2µM*; S16 F2sN tox: -3%; OvCa metastasis: 13%; mTORC1 inh: -4%

How did Cc1nc2c(C(=O)NCCc3ccc(Cl)cc3)c[nH]n2c(=O)c1Cc1ccccc1F do in these assays?
PMP22 txn: -32%; p53null 39C tox: inconclusive; p53null 32C kill: inconclusive; S16 F2sN tox: 18%; OvCa metastasis: inactive; mTORC1 inh: -7%

How did CCN1CCN(Cc2ccc(-c3cc4c(N[C@H](C)c5ccccc5)ncnc4[nH]3)cc2)CC1 do in these assays?
OvCa metastasis: 3%

What do the screens show for `COc1ccc(-c2cc(C(F)(F)F)nc(-n3nc(C(F)(F)F)cc3C)n2)cc1`?
PMP22 txn: inconclusive; p53null 39C tox: 6%; p53null 32C kill: 1%; S16 F2sN tox: 7%; OvCa metastasis: -16%; mTORC1 inh: inconclusive

How did NC(=O)c1ccc(I)c([N+](=O)[O-])c1 do in these assays?
OvCa metastasis: -7%

Results for Cc1cn2cc(C(=O)N(C)CCO)cc(N[C@@H]3CCOc4cccc(C)c43)c2n1 ?
OvCa metastasis: 3%

What do the screens show for `Cc1nc(Nc2n[nH]c3c2CN(C(=O)N[C@H](CN(C)C)c2ccccc2)C3(C)C)c2sccc2n1`?
OvCa metastasis: 30%

Results for Cc1ccc(NC(=O)c2ccccc2O)cc1 ?
p53null 39C tox: 10µM*; p53null 32C kill: 13µM*

Results for CCC[C@H](NC(=O)C(C#N)=Cc1cccc(Br)n1)c1ccccc1 ?
OvCa metastasis: 12µM*

What do the screens show for `Cc1cc(C)cc(NC(=O)Cn2nnc(C(=O)NCc3ccccc3Cl)c2N)c1`?
PMP22 txn: inconclusive; p53null 39C tox: inconclusive; p53null 32C kill: -7%; S16 F2sN tox: -15%; OvCa metastasis: inconclusive; mTORC1 inh: -9%

Results for CN(C)C(=O)c1ccc(S(=O)(=O)c2ccc(NC(=O)[C@@](C)(O)C(F)(F)F)c(Cl)c2)cc1 ?
OvCa metastasis: -12%

Results for Cn1nnnc1SCCCNCc1ccccc1OCc1ccc(Cl)cc1 ?
PMP22 txn: inconclusive; p53null 39C tox: -16%; p53null 32C kill: -1%; S16 F2sN tox: -23%; OvCa metastasis: inactive; mTORC1 inh: 13µM*

What do the screens show for `CNC(=O)c1cc2ccccc2o1`?
p53null 39C tox: 21%; p53null 32C kill: -8%

Results for c1ccc(N2CCN(c3ncnc4[nH]ncc34)CC2)cc1 ?
PMP22 txn: -42%; p53null 39C tox: 27%; p53null 32C kill: 11%; S16 F2sN tox: 0%; OvCa metastasis: -11%; mTORC1 inh: 15µM*

Results for Cc1nc2cccnc2n1-c1cccc(C(=O)N2CCN(c3ccc(Cl)cc3)CC2)c1 ?
PMP22 txn: 16µM*; p53null 39C tox: -3%; p53null 32C kill: -1%; S16 F2sN tox: inconclusive; OvCa metastasis: -10%; mTORC1 inh: -15%

What do the screens show for `O=c1[nH]nc(Sc2ncc([N+](=O)[O-])s2)n1-c1ccc2c(c1)OCCO2`?
OvCa metastasis: 15µM*

How did CCC(C)n1ncn(-c2ccc(N3CCN(c4ccc(OC[C@H]5CO[C@](Cn6cncn6)(c6ccc(Cl)cc6Cl)O5)cc4)CC3)cc2)c1=O (some centres not stated) do in these assays?
OvCa metastasis: -1%

What do the screens show for `Cc1nc2c(C(=O)NCCc3ccc(Cl)cc3)c[nH]n2c(=O)c1Cc1ccc(Cl)cc1`?
PMP22 txn: 3%; p53null 39C tox: 20µM*; p53null 32C kill: inconclusive; S16 F2sN tox: 5%; OvCa metastasis: inactive; mTORC1 inh: -16%

Results for Cc1cc(Cl)ccc1NC(=O)CN1C(=O)C(=O)c2ccccc21 ?
PMP22 txn: inconclusive; p53null 39C tox: -16%; p53null 32C kill: -8%; S16 F2sN tox: inconclusive; OvCa metastasis: -7%; mTORC1 inh: 10µM*

Results for Cc1ccc(-c2cc(-c3ccccc3C)[nH]n2)c(O)c1 ?
p53null 39C tox: -96%; p53null 32C kill: 13µM*

How did CCn1c(-c2nonc2N)nc2cnc(Oc3cccc(NC(=O)c4ccc(OCCN5CCOCC5)cc4)c3)cc21 do in these assays?
OvCa metastasis: 14%

Results for Cc1ccc(O)c(NC(=O)c2cc(-c3ccccc3O)no2)c1 ?
PMP22 txn: -21%; p53null 39C tox: -2%; p53null 32C kill: -3%; S16 F2sN tox: -1%; OvCa metastasis: -2%; mTORC1 inh: inconclusive

How did COc1ccc(/C=C/C(=O)Nc2ccc3nc(N4CCC(C)CC4)cc(C)c3c2)cc1 do in these assays?
PMP22 txn: -1%; p53null 39C tox: 3%; p53null 32C kill: 2%; S16 F2sN tox: inconclusive; OvCa metastasis: 6%; mTORC1 inh: -10%
